Compound activity from PubChem.
Hits are enriched below; roughly 7.4% of the tested compounds scored in any of these assays.
SMN2 splice enh: qHTS Assay for Enhancers of SMN2 Splice Variant Expression. HEK293 SMN2-luciferase splicing reporter, luminescence, 30-36 h. Potency, µM (doses to about 46.1 µM), most hits filed as activators. 210,000 compounds, 2.8% hits; note: nearly all actives have a fitted effect of over 55% in size
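qHTS luciferase splicing reporter: luminescence rises when SMN2 exon 7 is included in transfected HEK293 cells. Compound exposure lasted 30-36 h at 37C, with 4.5 mM final sodium butyrate as control, followed by a ONE-Glo read.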
FLuc modulator: qHTS profiling assay for firefly luciferase inhibitor/activator using purifed enzyme and Km concentrations of substrates (counterscreen for miR-21 project) | Luciferin 4-monooxygenase (Photinus pyralis), P08659 | purified FLuc, Km substrates, luminescence inhibition | Potency, µM (top dose mostly 57.5 µM), actives largely listed as inhibitors | 360,000 compounds, 6.9% hits | AID 588342, 2011; note: nearly all actives have a fitted effect of over 55% in size
Target sequence (P08659 whole entry, looked up): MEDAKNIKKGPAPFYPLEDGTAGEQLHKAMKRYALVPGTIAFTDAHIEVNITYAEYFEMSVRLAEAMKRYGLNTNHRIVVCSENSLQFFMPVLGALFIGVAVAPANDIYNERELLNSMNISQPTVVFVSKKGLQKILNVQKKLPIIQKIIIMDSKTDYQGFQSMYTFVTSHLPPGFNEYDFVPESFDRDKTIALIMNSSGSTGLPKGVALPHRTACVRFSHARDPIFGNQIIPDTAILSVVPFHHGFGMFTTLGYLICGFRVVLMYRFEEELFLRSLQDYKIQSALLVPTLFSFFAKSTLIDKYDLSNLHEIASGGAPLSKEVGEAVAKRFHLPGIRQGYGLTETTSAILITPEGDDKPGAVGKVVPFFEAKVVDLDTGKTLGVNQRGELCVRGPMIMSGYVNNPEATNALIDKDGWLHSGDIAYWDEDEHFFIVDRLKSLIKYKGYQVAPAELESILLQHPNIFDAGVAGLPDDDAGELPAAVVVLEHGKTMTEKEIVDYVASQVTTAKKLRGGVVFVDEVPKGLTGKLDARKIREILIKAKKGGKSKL
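Biochemical qHTS of compounds, final roughly 60 µM downward over six points, against 10 nM purified firefly luciferase using Km concentrations of substrates (10 uM D-luciferin, 10 uM ATP) in Tris acetate pH 7.5 buffer; luminescence output.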
NPC1 promoter act: qHTS Assay for NPC1 Promoter Activators | Potency, µM (series often up to 9.22 µM), usual class: activators | Huh7 NPC1 promoter luciferase reporter, 24 h | 320,000 compounds, 2.4% hits; note: nearly all actives have a fitted effect of over 60% in size
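Huh7 reporter cells (NPC1 promoter driving luciferase) are dosed with compound for 24 h at 37 °C, 5% CO2; luciferase detection reagent is then added and luminescence measured after 10 min at ambient temperature.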
ELG1 genotoxic: qHTS screen for small molecules that induce genotoxicity in human embryonic kidney (HEK293T) cells expressing luciferase-tagged ELG1. HEK293T ELG1-luciferase reporter, luminescence, 16 h. Potency, µM (series often up to 46 µM), hits mostly activators. 330,000 compounds, 1.3% hits; note: nearly all actives have a fitted effect of over 60% in size
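Luminescence read-out: rising ELG1-luciferase signal, reflecting elevated ELG1 protein under genetic stress, flags genotoxic compounds. Cells were treated for 16 hr at 37 °C before ONE-Glo detection.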
Rab9 promoter act: qHTS Assay for Rab9 Promoter Activators | Huh7 Rab9 promoter-luciferase reporter, luminescence, 24 h | 320,000 compounds, 2.8% hits | AID 485297, 2010 | Potency, µM (doses to about 9.22 µM), most hits filed as activators; note: nearly all actives have a fitted effect of over 60% in size
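Promoter activation is measured as luciferase luminescence in Huh7 cells stably transfected with a Rab9 promoter–luciferase construct, following 24 h compound exposure at 37 °C and 10 min reagent incubation at ambient temperature.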
A number is an active result; . = inactive; ? = inconclusive; / = no result shown; [ ] = another dose, or the depositor's remark. Calls come from the whole dose curve; as a rule, active = well fitted curve in the direction sought with a large enough effect; inconclusive = small, poorly fitted or top-dose-only effect, or another doubt; inactive = no such curve, though single readings can be large; an effect the other way counts as inactive or inconclusive.

SMILES	SMN2 splice enh	FLuc modulator	NPC1 promoter act	ELG1 genotoxic	Rab9 promoter act
c1ccc(CNc2ncnc3c2oc2ccccc23)nc1	.	19µM	.	.	.
CCOC(=O)CC1=NN(c2ccccc2)C(=O)C1	.	.	.	.	.
COc1ccc(C)cc1S(=O)(=O)N1CCN(c2ccccc2)CC1	/	.	.	.	.
O=C(COC(=O)c1ccccc1[N+](=O)[O-])NC(=O)c1ccccc1	/	17µM	.	.	.
CCOc1ccccc1CNC(=O)c1ccc2nc(Cc3ccc(OC)cc3)oc2c1	/	.	/	/	/
C=C(C)C(O)/C=C/c1ccc(Br)cc1 (stereo unspecified)	.	/	/	/	/
CCCCC(=O)N1CCN(c2nc3ccc(Br)cc3s2)CC1	/	?	.	.	.
Cc1ccc(N=C2NC(=O)/C(=C\c3cccs3)S2)cc1C	3.55µM	?	.	.	.
Cc1ccc(Nc2cc(C)c3ccc(O)cc3n2)cc1C	/	17µM	.	.	.
Cc1nc(-c2ccccc2)sc1C(=O)/C=C/c1ccc(Cl)cc1	.	.	.	.	.
CCN(CC)S(=O)(=O)c1ccc(N2CCOCC2)c(NC(=O)c2[nH]c(C)c(C(C)=O)c2C)c1	/	/	/	10µM	/
CCOc1ccc(-c2nc3c(c(SCC(=O)N4CCCCC4)n2)Cc2cccc(OC)c2O3)cc1	.	.	/	/	/
COCCNC(=O)COC(=O)c1cc(-c2ccc(OC)cc2)nc2ccccc12	?	11µM	.	.	.
N/C(=N\OC(=O)c1cc(Cl)ccc1Cl)c1ccncc1	/	13µM	.	?	?
CC1(C)CNC(=O)c2sc(NC(=O)c3ccccc3)nc2C1	11µM	?	?	.	?
CCn1c(SCC(=O)Nc2ccc3c(c2)OCCO3)nnc1-c1ccco1	.	15µM	.	.	.
CCn1c(CCNC(=O)c2cccs2)nnc1SCC(=O)NC1CCCCC1	.	.	.	.	.
Clc1ccc(Nc2nc3cccnc3s2)cc1	13µM	?	2.8µM	?	2.5µM
CCN1N=C(C)C=C(c2ccccc2)n2c1nc1ccccc12	/	.	.	.	.
CC(C)CC(=O)Nc1ccc(-c2nc3ccccc3c(=O)o2)cc1	.	1.7µM	.	.	.
COc1ccc(F)cc1S(=O)(=O)N1CCCN(S(=O)(=O)c2cc(F)ccc2OC)CC1	.	.[2.3 µM]	.	.	.
O=C(O)c1cc(-c2ccc(/C=C3\NC(=O)N(c4ccccc4)C3=O)o2)ccc1Cl	/	?	.	.	.
O=C(Nc1cc(Cl)cc(Cl)c1)c1cc(S(=O)(=O)N2CCC3(CC2)OCCO3)ccc1F	/	.	/	/	/
Cc1sc2c(c1C)C(=O)NC(c1cccc(O)c1)N2 (stereo unspecified)	?	15µM	.	.	.
Cc1cccc(-c2c3c(=O)n(C)c(=O)n(C)c3cn2C(C)C)c1	.	.	.	.	.
SMILES	SMN2 splice enh	FLuc modulator	NPC1 promoter act	ELG1 genotoxic	Rab9 promoter act
Cc1ccc(C(=O)Cn2nc(C(=O)O)c3ccccc3c2=O)cc1C	/	6.7µM	.	.	.
Cc1cc(C)c2[nH]c(C(=O)Nc3ccc4c(c3)OCO4)cc2c1	/	12µM	?	.	?
CCCOC(=O)c1cccc(NC(=O)c2c(-c3ccccc3Cl)noc2C)c1	/	.	/	/	/
NCC1OC(O[C@H]2[C@H](O)[C@@H](OC3C(O)C(N)CC(N)C3OC3OC(CO)C(O)C(O)C3N)O[C@@H]2CO)C(N)C(O)C1O (stereo partly specified)	/	/	.	/	.
CCOC(=O)c1sc2nc(C)n(CC(=O)Nc3cccc(Cl)c3)c(=O)c2c1C	.	.	/	/	/
COc1cc(/C=C/C(=O)c2ccc3c(c2)OCO3)cc(OC)c1OC	/	/	.	.	.
Cc1cc(OCC(O)CN(C)C(=O)C(C)Oc2ccccc2)ccc1Cl (stereo unspecified)	/	.	.	.	.
O=C(O)c1cccc(NC(=O)c2ccc3c(c2)C(=O)N(c2cccc([N+](=O)[O-])c2)C3=O)c1	/	3.8µM	.	.	.
CSc1nc2ccc(NC(=O)c3cccs3)cc2s1	/	/	/	.	/
CC(C)(C)c1ccc(C(=O)Nc2ccc(N3CCOCC3)cc2)cc1	.	?	.	.	.
CC(=O)/C=C/n1c(=S)oc2ccccc21	.[1.84 µM]	5.4µM	.	.	.
COc1ccc(S(=O)(=O)N2CCOCC2)cc1NC(=O)CSc1ccc(F)cc1	/	.	.	.	.
Cc1ccc(NC(=O)/C=C/c2cccs2)c([N+](=O)[O-])c1	?	1.5µM	3.2µM	?	3.2µM
Cc1ccc(-c2cc(C(=O)N/N=C/c3ccccc3O)n[nH]2)o1	/	?	.	?	.
Cc1cccc(-n2cc(CN3CCN(c4ccccn4)CC3)c(-c3cccc(F)c3)n2)c1	/	?	.	.	.
CN(CC(=O)Nc1ccc(Cl)c(C(F)(F)F)c1)C(=O)CNC(=O)C1CCCCC1	/	.	.	.	.
NC(=O)N(N)c1nc(N2CCCC2)nc(N2CCCC2)n1	/	.	.	.	.
Cn1cc(C(=O)N/N=C/c2ccc3c(c2)OCO3)c2ccccc21	/	8.5µM	?	.	?
COc1ccc(N2CCN(S(=O)(=O)c3ccc4c(c3)C(C(C)C)C(=O)N4)CC2)cc1 (stereo unspecified)	/	.	/	/	/
COc1ccc(C(=O)OCCc2cc3ccccc3c(=O)o2)cc1	/	?	.	.	.
O=C(Nc1ccc2c(c1)OCO2)C1CC(c2ccccc2Cl)=NO1 (stereo unspecified)	.	.[2.3 µM]	?	?	2.5µM
COc1ccc(/C=C2\Cc3ccccc3C2=O)cc1OC	/	3.4µM	.	16µM	.
O=C(Nc1cccn(Cc2c(F)cccc2Cl)c1=O)NC1CCCCC1	/	13µM	.	.	.
CCc1ccc(NC(=O)C(=O)NCC2CCCN2S(=O)(=O)c2ccccc2)cc1 (stereo unspecified)	/	.	.	.	.
COc1ccc(C(=O)Nc2ccc(OC)c(OC)c2)cc1	11.2µM	12µM	?	?	?
SMILES	SMN2 splice enh	FLuc modulator	NPC1 promoter act	ELG1 genotoxic	Rab9 promoter act
O=C(Nc1cccc2cccnc12)c1ccc(F)cc1	/	15.1µM	/	/	/
O=C(CCCOc1ccc(Cl)cc1)N1CCCCCC1	.	.	.	16.4µM	.
O=C(NC1CCCCCC1)c1cccc(N2CCCC2=O)c1	7.1µM	15µM	3.5µM	?	2.2µM
O=C(/C=C/c1ccc(O)c([N+](=O)[O-])c1)c1ccc2ccccc2c1	/	7.57µM	.	.	.
Cc1cc(C(=O)COC(=O)c2ccc[nH]c2=O)c(C)n1-c1ccccc1F	/	1.5µM	0.32µM	?	0.4µM
COc1ccc2c(c1)CCC/C2=N/OC(=O)c1ccccc1OC	.	13µM	.	.	.
O=C(NN=C1CCCCCC1)C(=O)Nc1cccc(Br)c1	.[1.84 µM]	6µM	.	.	.
CC(=O)c1sc(NC(=O)c2ccco2)nc1-c1ccccc1	.	11µM	?	15µM	?
O=C(Nc1ccccc1)c1cnc(N2CCCCC2)c2ccccc12	/	.	/	/	/
CC(C)NC(=O)N1CCCC2(CCN(C(=O)c3csnn3)CC2)C1	.	/	/	/	/
Cc1ccc(NC(=O)O/N=C/c2ccc(Br)cc2)cc1	/	?	.	.	.
O=C(O)c1ccc(/C=N/Nc2ncc(C(F)(F)F)cc2Cl)cc1	/	?	.	.	.
COc1ccccc1NC(=O)c1c(Nc2ccccc2F)sc(C(=O)Nc2cccc(Cl)c2)c1N	.	.	.	.	.
CCN(C(=O)COC(=O)C1CCN(S(=O)(=O)c2ccc(C)c(C)c2)CC1)C1CCCCC1	/	.	.	.	.
